Screens as filed in PubChem.
FBW7 activator: FBW7 E3 ligase activators, primary screen, biochemical, AlphaScreen, human; F-box/WD repeat-containing protein 7 (Homo sapiens), Q969H0; AlphaScreen FBW7–phospho-cyclin E peptide binding, activator screen; normalized activity (activation), % at 26.1 µM; hit rate 0.13% among 650,000; AID 1259310, 2017; in the data active = normalized activity above about 1.9%;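 also: purified mutant Fbw7 with reduced substrate affinity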
MITF inh: MITF inhibitors, primary screen, biochemical, AlphaScreen, human; hit rate 0.91% among 650,000; Microphthalmia-associated transcription factor (Homo sapiens), O75030; AlphaScreen MITF homodimerization, bead proximity signal; inhibition, % at 2.6 µM; in the data active = inhibition above about 50%
Target sequence (O75030 whole entry, looked up): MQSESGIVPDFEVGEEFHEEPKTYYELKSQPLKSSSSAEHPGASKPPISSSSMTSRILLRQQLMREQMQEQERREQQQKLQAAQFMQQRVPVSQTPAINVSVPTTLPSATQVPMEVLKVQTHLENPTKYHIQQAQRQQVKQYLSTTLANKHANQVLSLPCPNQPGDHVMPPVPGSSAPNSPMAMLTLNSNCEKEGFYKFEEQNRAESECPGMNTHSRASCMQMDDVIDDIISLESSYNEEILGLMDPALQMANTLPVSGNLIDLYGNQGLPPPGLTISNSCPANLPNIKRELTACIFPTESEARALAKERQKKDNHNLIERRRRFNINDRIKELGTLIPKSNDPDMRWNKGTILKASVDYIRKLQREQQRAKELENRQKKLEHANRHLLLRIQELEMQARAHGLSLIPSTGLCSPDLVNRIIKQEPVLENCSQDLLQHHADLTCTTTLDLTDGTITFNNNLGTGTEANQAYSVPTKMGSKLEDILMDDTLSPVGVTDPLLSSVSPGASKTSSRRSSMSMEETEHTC
GPR151 ag: activators of human GPR151, primary screen, cell-based, PathHunter beta-arrestin, luminescence; hit rate 1% among 650,000; activation, % at 11.2 µM; PathHunter beta-arrestin GPR151 cells; G-protein coupled receptor 151 (Homo sapiens), Q8TDV0; in the data active = activation above about 4.9%
TEAD-YAP inh: TEAD-YAP interaction inhibition, primary screen, TEAD-YAP interaction inhibitor project, luminescence, HEK-TIYL cells; hit rate 1.4% among 640,000; AID 1259422, 2018; TEAD-Gal4/YAP UAS-luciferase luminescence; inhibition, % at 9.12 µM; in the data active = inhibition above about 32%
Each line names hits and unclear results; the compound was inactive in the other large screens. An excerpt weighted towards active compounds, which were near 3.5% of everything screened.

COc1cccc(NS(=O)(=O)c2cc(C(=O)N3CCN(Cc4ccccc4)CC3)ccc2NCCc2ccc(OC)c(OC)c2)c1	TEAD-YAP inh 52.1
CCOC(=O)CCN1C(=O)CCC1CCNCc1cc2c(cc1Cl)OCO2 (configuration not stated)	none
CCCCN1CC(C(=O)NCCc2ccc(C)cc2)CC1=O (configuration not stated)	none
COc1cc(CN2CCN(C/C=C/c3ccccc3)CC2)c([N+](=O)[O-])cc1OC	none
O=C(CSc1nnc2sc3ccccc3n12)Nc1cc(Cl)ccc1Cl	none
O=C(N/N=C\c1ccc(O)cc1O)c1cncc(Br)c1	MITF inh 79.0
COC(=O)CSc1nnc(-c2cccnc2)n1C	FBW7 activator 1.9
C/C(=N\NC(=O)c1ccc([N+](=O)[O-])cc1Cl)c1ccc(O)cc1O	none
COc1ccc(C)cc1NC(=O)NCCNc1cc(-n2nc(C)cc2C)ncn1	TEAD-YAP inh 51
Nc1ccc2nc3c(=O)[nH]c(=O)[nH]c3nc2c1	none
CCc1ccc(NC(=O)CSC)cc1	none
Cc1ccc(NC(=O)CC2SC(N)=NC2=O)cc1 (configuration not stated)	none
CS(=O)(=O)Nc1cccc(-c2ccnc(Nc3ccc(-n4cncn4)cc3)n2)c1	TEAD-YAP inh 90.5
O=C(COc1ccc(Cl)cc1)Nc1cccc(NC(=O)c2ccco2)c1	TEAD-YAP inh 47
CN=c1scc(-c2ccccc2F)n1/N=C/c1ccc(O)c(O)c1O	TEAD-YAP inh 88.7
O=C(Nc1ccc(-c2cccc(F)c2)cc1)C1CCCN(C(=O)c2cscn2)C1 (configuration not stated)	none
COc1ccccc1-c1csc(NC(=O)c2cc([N+](=O)[O-])ccc2Cl)n1	TEAD-YAP inh 33.5
N#CCCSc1ccccc1NC(=O)c1ccc([N+](=O)[O-])s1	none
COc1ccc(OCC(=O)Nc2ccc(-c3cc4ccccc4oc3=O)cc2)cc1	TEAD-YAP inh 43.3
Cc1ccc(NC(=O)N2CCCCC2C)cc1 (configuration not stated)	none
CCOC(=O)Cc1csc(=Nc2ccc(C)cc2C)n1CCCO	none
CN1CCN(c2ccc(-c3nc(NCCO)c4ncn(-c5ccsc5)c4n3)cc2)CC1	TEAD-YAP inh 87
COc1cccc(-c2cc(C(=O)N3CCN(Cc4ccccc4)CC3)on2)c1	none
O=C(NCCOc1ccccc1F)c1ccc2ccccc2n1	TEAD-YAP inh 58
COc1ccc(C2Oc3c(cc(Br)cc3OC)C=C2[N+](=O)[O-])cc1OC (configuration not stated)	TEAD-YAP inh 69.5
COc1ccc(C[C@@H](N)c2nc3ccc(-c4cn[nH]c4)cc3c(=O)[nH]2)cc1	TEAD-YAP inh 53
Cc1cc(C)n2c(SCCNCCO)nnc2n1	none
O=S(=O)(Nc1ccc(Br)c2cccnc12)c1ccccc1	TEAD-YAP inh 33
Nc1cc2c(cc1S(=O)(=O)O)C(=O)c1ccccc1C2=O	none
CC(C)NC(=O)CSc1nnns1	none
COc1cc(S(=O)(=O)NCc2ccccn2)ccc1Cl	TEAD-YAP inh 37
Cc1cccc(C(=O)Nc2ccc(C(=O)Nc3ccc(I)cc3C)cc2)c1	none
Cc1cc(-c2cccc3cnc(Nc4ccc(-n5cnc(C)n5)cc4)nc23)ccn1	TEAD-YAP inh 62
COCCN(CC(=O)NCCc1ccccc1)C(=O)CCC(=O)Nc1cc(C)ccn1	TEAD-YAP inh 33
Cc1c(C(=O)Nc2ccc(C(=O)O)cc2)cccc1[N+](=O)[O-]	none
CC(C)CC(=O)Nc1ccc(-c2cn3ccccc3n2)cc1	TEAD-YAP inh 41
O=C1CCCN1CCCNc1nc(NCCN2CCOCC2)nc2c1ncn2-c1ccsc1	none
CCCCOc1ccc(C(=O)NCCc2csc(-c3cccnc3)n2)cc1	none
O=C(NCc1ccccc1)c1c(Cl)nc(Cl)c(Cl)c1Cl	TEAD-YAP inh 47
CNC(=O)c1ccccc1Nc1cc(Nc2ccc(N3CCOCC3)cc2C)ncc1C(F)(F)F	TEAD-YAP inh 71
Cc1nnc(CNC(=O)c2cnn(-c3ccccc3)c2C)o1	none
Fc1ccc(Nc2nccc(-c3cncc(N4CCOCC4)c3)n2)cc1	TEAD-YAP inh 68
O=C1OCC2=C1C(c1ccc3c(c1)OCO3)Nc1ccc3ccccc3c12 (configuration not stated)	TEAD-YAP inh 53.9
Cc1ccc(-c2nc(-c3ccccn3)no2)c(Cl)c1	TEAD-YAP inh 98.3
CN1CCC(Oc2ccc(C(=O)Nc3ccc4[nH]ncc4c3)cn2)CC1	TEAD-YAP inh 88
CC(=O)c1ccc(Nc2nccc(-c3cccc(NS(C)(=O)=O)c3)n2)cc1	TEAD-YAP inh 81.8
CCCCCCSc1nc2sc3c(c2c(=O)n1CCc1ccccc1)CC(C)(C)OC3	none
Cc1ccc(S(=O)(=O)Nc2ccccc2C(=O)Nc2nc(-c3ccc(Cl)cc3)cs2)cc1	TEAD-YAP inh 53
CC(C)CCN(Cc1cc([N+](=O)[O-])cc2c1OCOC2)S(=O)(=O)c1ccccc1F	none
CCC(C(=O)NCCN1CCCCC1C)n1nc(C)n2c(cc3occc32)c1=O (configuration not stated)	none
Cc1noc(-c2ccc(NC(=O)c3cccnc3)cc2)n1	TEAD-YAP inh 42.9
Cc1ccc(-n2c(C)cc(C(=O)COC(=O)c3ccc[nH]c3=O)c2C)cc1	none
COC(=O)c1ccc(Cl)c(NS(=O)(=O)c2ccc(OC)c(Cl)c2)c1	none
O=C(NCCc1ccc(O)cc1)c1cc(N2CCN(Cc3ccc4c(c3)OCO4)CC2)nc2ccccc12	TEAD-YAP inh 48
CCCCOC(=O)C1=C(C)NC(=O)NC1c1ccc(OCCC)cc1 (configuration not stated)	none
CC1=CC(C)(C)N(S(=O)(=O)c2ccc(C)cc2)c2c(C)cc(C)cc21	TEAD-YAP inh 36
O=C(N/N=C/c1cccnc1)C12CC3CC(CC(C3)C1)C2	none
COc1cccc(C2C(C(C)=O)=C(O)C(=O)N2c2nc3ccccc3s2)c1 (configuration not stated)	none
Cc1ccccc1-c1nc2ccccc2[nH]1	none
N#Cc1cc2cc3c(cc2nc1SCC(=O)NCc1ccccc1)OCCO3	TEAD-YAP inh 36
CC(=O)Nc1ccccc1N(C)S(=O)(=O)c1ccc(C)cc1	TEAD-YAP inh 51
CC1CN(CCOCCOc2ccc(Cl)c3ccccc23)CC(C)O1 (configuration not stated)	none
CCN(CC)S(=O)(=O)c1ccc(N/N=C/c2ccccc2[N+](=O)[O-])nc1	none
COc1cccc(/C=N/Nc2ccc([N+](=O)[O-])cc2)c1O	none
Oc1ccc(-c2nc3cnccn3c2NCc2ccc(F)cc2)cc1O	none
O=C(Nc1ccc2c(c1)CCC2)c1cc([N+](=O)[O-])nn1Cc1ccccc1	none
CN=c1scc(-c2ccccc2Br)n1/N=C/c1ccc(O)cc1O	TEAD-YAP inh 96.2
COc1ccc(CC(=O)N2CCC3(CC2)OCc2cc(Cl)ccc2O3)cc1OC	TEAD-YAP inh 60.7
CCCCN(CC)C(=O)CSc1nc2ccccc2c(=O)n1CCCOCC	none
O=C1CCCN1CCCNc1nc(Nc2ccncc2)nc2c1ncn2-c1ccsc1	TEAD-YAP inh 60
CCN(C(=O)c1coc(=O)c2ccccc12)c1ccccc1F	TEAD-YAP inh 34.7
O=[N+]([O-])c1ccccc1OCCOCCOc1ccccc1[N+](=O)[O-]	none
O=C(NCc1ccco1)C1CCC(Cn2c(SCC(=O)N3CCN(c4ccccc4)CC3)nc3ccccc3c2=O)CC1 (configuration not stated)	none
